Screening results (PubChem)
Giardia killer – Giardia lamblia killing. 340,000 compounds, 0.15% hits. AID 540267. activity change, % at 7.66 µM, hits read low. Giardia lamblia trophozoite viability; in the data active = activity change below about -80%; inconclusive = between about -30% and that limit;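 also: parasites exposed to compound for two days anaerobically before the ATP read; % is scaled to controls: 0 for no effect and ±100 for the full control effect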
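Trophozoites 100 cells/well + cpd; 48 hrs, 37 deg C, anaerobic. ATPLite 1-Step added, 15-30 min RT, luminescence read (ATP-based viability).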
D3 ag – agonists of human D3 dopamine receptor; P35462; D3R DiscoveRx beta-arrestin cells, luminescence, 90 min; max activation, %; 410,000 compounds, 0.58% hits; AID 652048; in the data active = max activation above about 30%; also: 0% is about no effect
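Agonist-mode cell screen: cells plated at 1500/well and incubated overnight at 37 °C, then exposed to library compounds for 90 min at 37 °C. Detection reagent was added for 30–60 min at room temperature, and luminescence was read.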
B2AR arrestin – agonists driving beta-arrestin recruitment to human beta2-adrenergic receptor | P07550 | beta-arrestin recruitment to beta2AR, cell-based reporter | Potency, µM (highest dose often 46.1 µM), for the others: at the top dose activation, most hits filed as activators | 330,000 compounds, 0.02% hits | AID 492947; active = well fitted activation curve with a large enough effect; inconclusive = small, poorly fitted or top-dose-only effect;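 also: potency is read from the fitted curve at half-maximal effect; 0% = DMSO controls and full agonism = EC100 isoproterenol or metaproterenol; nearly all actives have a fitted effect of over 65% in size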
Target sequence (P07550 whole entry, looked up): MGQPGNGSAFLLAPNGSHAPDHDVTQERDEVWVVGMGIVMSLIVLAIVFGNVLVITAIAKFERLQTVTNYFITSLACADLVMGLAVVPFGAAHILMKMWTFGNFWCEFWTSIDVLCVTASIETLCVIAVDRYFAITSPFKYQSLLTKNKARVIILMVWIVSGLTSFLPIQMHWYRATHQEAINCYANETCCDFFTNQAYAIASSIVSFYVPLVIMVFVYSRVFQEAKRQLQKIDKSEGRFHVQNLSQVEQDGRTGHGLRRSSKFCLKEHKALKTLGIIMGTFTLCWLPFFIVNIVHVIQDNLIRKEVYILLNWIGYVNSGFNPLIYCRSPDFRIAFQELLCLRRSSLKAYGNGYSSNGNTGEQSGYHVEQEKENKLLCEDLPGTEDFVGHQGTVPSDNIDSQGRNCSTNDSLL
DRD3 antagonist – blocks the human D3 dopamine receptor | AID 652054 | P35462 | 360,000 compounds, 2.5% hits | D3R cells, DiscoveRx beta-arrestin luminescence, antagonist mode; stronger effect = lower value | max response, negative = inhibition, %; in the data active = max response below about -50%; inconclusive = no clear call, values can overlap the other calls; also: % is scaled to controls: 0 for no effect and ±100 for the full control effect
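Cells plated overnight at 1500 cells/well, then exposed to library compounds with dopamine controls for 90 minutes at 37 degrees C. DiscoveRx reagent added for 30–60 minutes at room temperature; luminescence read, quantitative HTS format.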
* hit, by the source's call; u = inconclusive; x = no result shown. This is a sample that favours compounds with a hit; in the whole collection about 2.8% have one here.

SMILES | Giardia killer | D3 ag | B2AR arrestin | DRD3 antagonist
COc1ccccc1NC(=O)NCC1(N(C)C)CCCCC1 | 11.6 | -25.1 | -0.2% | -81.8*
COc1ccc(CCC(C)NCC2CCCCC2)cc1 (stereo not drawn) | 7.2 | -11.4 | u | -69.6*
CC1=C(C#N)C(c2cn(-c3ccccc3)nc2-c2cccs2)C(C#N)=C(C)N1 | 1.7 | 33.5* | -0.2% | 25.9
Cc1cccc(/C=N/c2sc3c(c2C(=O)OC(C)(C)C)CCN(C)C3)c1O | 1.0 | 4.0 | 2.6% | -4.9
CN(C)c1ccc(NC(=O)CN2CCN(CC(=O)Nc3ccc(F)cc3)CC2)cc1 | -6.7 | 7.1 | -0.2% | 2.3
CC1CN(CCOCCOc2ccccc2-c2ccccc2)CC(C)O1 (stereo not drawn) | -10.7 | -19.6 | -1.1% | -21.1
O=C(CNC(=S)N(CCCN1CCOCC1)Cc1cccs1)NCc1ccccc1Cl | 32.3 | 0.3 | 0.3% | -58.5*
COc1cccc(C=Nc2ccccc2C(=O)Nc2nccs2)c1OC | -18.4 | -3.8 | 0.3% | -73.7*
COc1ccc(C2C=C3CN(C(=O)OC(C)(C)C)S(=O)(=O)C3CC2OC(=O)c2cccc(C)c2)cc1 (stereo not drawn) | -11.3 | x | x | x
Cc1c(NC(=O)c2ccc([N+](=O)[O-])o2)cccc1-c1nc2ncccc2o1 | -92.0* | 5.7 | 2.6% | 5.2
CC(CCc1ccccc1)NC(=O)COC(=O)c1ccc(S(C)(=O)=O)c([N+](=O)[O-])c1 (stereo not drawn) | 0.9 | -18.3 | 0.0% | -77.7*
CCc1ccccc1OCCCN1CCCC1 | -26.1 | -2.0 | -0.4% | u
Cc1cccc(N2CCN(C(=O)c3cc4ccc5cccnc5c4[nH]3)CC2)c1C | x | -9.8 | x | x
COc1ccc(Cc2noc(CN(C)CCN3CCc4ccccc4C3)n2)cc1OC | -0.6 | -13.9 | 0.9% | u
O=C(Nc1ccccc1N1CCOCC1)c1ccccc1[N+](=O)[O-] | -3.8 | 8.4 | 0.0% | 20.0
CC(C)(C)c1ccc(CN2CCN(C(c3ccccc3)c3ccc(Cl)cc3)CC2)cc1 (stereo not drawn) | x | -28.8 | x | x
CC1(C)CC(=O)c2cc(-c3nc(-c4ccc(F)cc4)cs3)c(=O)[nH]c2C1 | x | -1.7 | x | x
CN(C)CCCN1c2ccc(O)cc2Sc2ccc(Cl)cc21 | x | -8.3 | x | -109.6*
CCOC(=O)c1c[nH]c2cc(OCC(C)C)c(OCC(C)C)cc2c1=O | x | 3.4 | x | x
Cc1cccc(N2CCN(CC(O)COc3ccccc3Cl)CC2)c1 (stereo not drawn) | -4.4 | 4.4 | -0.3% | -75.5*
CS(=O)(=O)N(CC(=O)N/N=C/c1cccc2c1OCCO2)c1ccccc1Br | -8.3 | 1.7 | -0.8% | -2.5
COCCNC(=O)CCC1CCN(C/C=C/c2ccccc2OC)CC1 | 2.7 | -20.0 | -0.7% | -55.7*
COc1ccccc1OCC(=O)NCCS(=O)(=O)N1CCN(c2ccccc2OC)CC1 | x | 1.3 | x | x
CC[C@H](C)[C@H]1CNC(=S)N1CC1CCN(CCC23CC4CC(CC(C4)C2)C3)CC1 | 29.2 | -36.9 | x | -83.0*
COc1cc(C(=O)NCC(c2cccs2)N2CCc3ccccc32)cc(OC)c1OC (stereo not drawn) | -3.8 | 6.0 | -0.2% | 2.3
SMILES | Giardia killer | D3 ag | B2AR arrestin | DRD3 antagonist
COc1ccc(CN(Cc2ccccc2)C(=O)CN2CCN(C)CC2)cc1COc1ccc(NC(C)=O)cc1 | -1.4 | x | x | x
COc1cccc(C(=O)NC2CCN(C(=O)N3CCCCC3)CC2)c1 | -1.4 | -1.7 | -0.2% | u
Cc1cc(NC(=O)COC(=O)[C@H](Cc2c[nH]c3ccccc23)NC(=O)c2ccc(F)cc2)no1 | -11.7 | 0.4 | 0.5% | -50.5*
COc1ccc(-c2nc3sc(CCNC(=O)Cc4ccccc4)c(C)n3n2)cc1 | x | -3.2 | x | x
Cc1ccc(OCCCN2CCOCC2)c([N+](=O)[O-])c1 | 0.7 | -10.3 | 1.0% | u
COc1ccc(NC(=O)c2cc3c(-c4ccccc4F)nn(C)c3s2)c(OC)c1 | x | 40.6* | x | x
CCn1cnc2c1c(=O)n(CC(=O)Nc1ccc3c(c1)OC(F)(F)O3)c(=O)n2Cc1ccccc1 | -5.5 | 3.4 | -1.6% | -50.1*
Cc1nn(-c2ccc(C(=O)N3CCN(S(=O)(=O)c4ccccc4C(F)(F)F)CC3)cc2)c(C)c1Cl | -10.1 | 112.4* | 3.7% | 2.3
CC(=O)N(/N=C/c1ccc([N+](=O)[O-])o1)c1nc2ccccc2c(=O)n1-c1ccccc1 | u | -21.9 | 0.6% | -53.8*
COc1ccc2ccccc2c1CN1CCN(C)CC1 | 5.5 | -8.6 | 2.8% | -81.7*
CCCCOc1ccc(C(=O)C(CN2CCOCC2)c2ccccc2)cc1 (stereo not drawn) | 2.8 | -2.5 | -0.7% | -53.8*
COc1ccc(CCNC(=O)CCS(=O)(=O)c2cc3c(cc2Cl)NC(=O)CO3)cc1OC | x | 6.1 | x | x
CC(=O)NC1=CC(=O)c2nonc2C1=O | 2.7 | x | x | x
Cc1cccc(C)c1N1CCN(CCn2c(=S)[nH]c3ccccc3c2=O)CC1 | -14.1 | -2.4 | -0.7% | -68.8*
COc1cccc(CN2CCCC(C(=O)N3CCCCC3)C2)c1OC (stereo not drawn) | 16.4 | -6.0 | 0.1% | -61.4*
COc1ccccc1C(=O)C1CCCN(Cc2ccc(Oc3ncccn3)cc2)C1 (stereo not drawn) | -11.1 | -15.9 | 0.4% | 0.0
CNc1ncnc2c1ncn2[C@H]1CN(Cc2ccccc2)C[C@@H](CO)O1 | x | -7.5 | x | -8.1
Cc1sc2ncn(CC(=O)Nc3ccc(C(C)C)cc3)c(=O)c2c1S(=O)(=O)N1CCN(c2ncccn2)CC1 | x | 6.8 | x | x
CC(Oc1ccc(F)cc1)C(=O)Nc1cc(-c2ccc(F)c(F)c2)no1 (stereo not drawn) | x | -1.3 | x | x
CCCn1c(=O)c2sccc2n2c(CCCC(=O)Nc3ccc(Oc4ccccc4)cc3)nnc12 | x | 4.5 | x | x
COc1ccccc1CNS(=O)(=O)CCNCCc1ccccc1 | 1.3 | -33.9 | x | -73.5*
Cc1[nH]c2ccccc2c1C(=O)CSc1nc2ncc(Cl)cc2[nH]1 | 1.9 | -8.9 | -0.9% | -60.8*
COc1cc(C2NC(=O)C(C#N)=C(S)N2c2ccccc2)ccc1OC(C)C (stereo not drawn) | -1.6 | -0.3 | 0.4% | -66.8*
CCOC(=O)c1c(NC(=O)c2cc(=O)c3c(C)cc(C)cc3o2)sc(C(C)=O)c1C | x | -2.7 | x | x
COC(=O)c1cc(OC)c(OC)cc1NC(=O)Cn1nnc(-c2ccccc2Cl)n1 | 3.8 | 51.9* | -0.5% | 6.4
SMILES | Giardia killer | D3 ag | B2AR arrestin | DRD3 antagonist
CC1CCCN(C(=O)CSc2nnc(-c3cccnc3)n2C2CCCCC2)C1 (stereo not drawn) | -4.6 | 8.1 | -0.1% | 12.3
CCCCC(=O)Nc1ccccc1CC | -11.8 | -15.3 | -0.8% | -64.5*
Clc1ccc(C(c2ccccc2)N2CCN(c3ccccn3)CC2)cc1 (stereo not drawn) | 22.9 | -6.5 | 0.4% | 13.3
COc1cccc(C(=O)NC2CC3CCCC(C2)N3Cc2ccc(C)cc2)c1 (stereo not drawn) | 2.9 | -17.7 | 0.1% | -111.5*
COc1ccc(C)cc1NC(=O)c1ccc(=O)n(Cc2ccccc2)c1 | x | -17.4 | x | x
CC(C)(C)NS(=O)(=O)c1ccc(N2C(=O)c3ccccc3C2=O)cc1 | -27.1 | 1.1 | -0.3% | 17.8
Oc1ccc(N=Nc2ccc3c(c2)OCCO3)c2ncccc12 | 1.6 | -24.1 | -0.6% | -66.4*
Cc1ccc(S(=O)(=O)N(CC(=O)NCCC2=CCCCC2)Cc2ccccc2F)cc1 | -3.1 | 6.1 | -0.1% | -74.4*
Cc1cc(C)c(OCCCCN2CCC(C)CC2)c(Br)c1 | -13.5 | -37.7 | 0.2% | u
